Abeta rescue – compounds reversing amyloid beta toxicity in yeast; yeast expressing A-beta42, growth rescue, OD600, 48 h; response scale: 0% DMSO, 100% iron-clioquinol control; Potency, µM (top dose mostly 46.1 µM), most hits filed as activators; hit rate 0.063% among 410,000; AID 1347071; note: nearly all actives have a fitted effect of over 55% in size
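Growth rescue measured by 600 nm absorbance after 48 h yeast culture at 30 C with compound. Values normalized between DMSO and an equimolar ferric chloride plus clioquinol control.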
aSyn yeast inh – inhibitors of alpha-synuclein toxicity in yeast; Yeast expressing alpha-synuclein, growth rescue, BacTiter-Glo, 24 h; Potency, µM (series often up to 46.1 µM), without a hit: at the highest dose growth rescue (activation), actives largely listed as activators; hit rate 0.14% among 370,000; note: % of control where 0% means no effect; nearly all actives have a fitted effect of over 65% in size
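Screening used galactose-induced yeast with toxic alpha-synuclein levels, exposed to compound for 24 hr at 30 deg C. Cell growth, read with BacTiter-Glo luminescence, gave the measured signal.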
TDP43 rescue – rescues yeast growth from TDP-43 toxicity; TDP-43 expressing yeast growth rescue, BacTiter-Glo, 24 h; hit rate 1.8% among 410,000; Potency, µM (titrated, usually from 46.1 µM), inactives show top-dose growth rescue (activation), most hits filed as activators; AID 652104; note: % of control where 0% means no effect; nearly all actives have a fitted effect of over 50% in size
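Luminescence from BacTiter-Glo reports growth of TDP-43-expressing yeast after 24 hr at 30 deg C with compound. Cells were raffinose-pregrown to mid-log, then seeded in galactose medium at OD600=0.02.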
FUS yeast rescue – suppressors of FUS proteinopathy in yeast. S. cerevisiae FUS-expressing, growth rescue, OD600, 24 h. hit rate 0.24% among 390,000. Potency, µM (highest dose often 76.6 µM), hits mostly activators;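 note: plate controls were DMSO vehicle for no effect and reference control for full effect; nearly all actives have a fitted effect of over 55% in size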
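FUS-expressing yeast, raffinose-pregrown, induced in 2% galactose minimal medium at OD 0.005; compounds in a dilution series, 24hr at 30C. Growth restoration read as absorbance at 600 nm. CP55940 positive control, DMSO negative.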
The depositor's hits bear a star; i = inactive; ? = inconclusive; . = no result given; [ ] = another dose, or the depositor's remark. A selection: hits, their analogues and other compounds. The true share with any hit is near 2.1%. Calls come from the whole dose curve; as a rule, active = well fitted curve in the direction sought with a large enough effect; inconclusive = small, poorly fitted or top-dose-only effect, or another doubt; inactive = no such curve, though single readings can be large; an effect the other way counts as inactive or inconclusive. Potency is the fitted concentration of half-maximal effect.

SMILES	Abeta rescue	aSyn yeast inh	TDP43 rescue	FUS yeast rescue
COc1ccccc1NC(=O)Cn1nnc(-c2ccccc2NC(=O)c2cc3ccccc3oc2=O)n1	i	-4%	-9%	25µM*
Cc1ccc(-c2nc(Cn3c(SCc4ccc(F)cc4)nc4cccnc43)c(C)o2)cc1	i	.	26%	i
CNC(=S)N/N=C(\C)c1ccc(Cl)s1	?	-9%	14µM*	i
O=C(Nc1ccc2c(c1)OCO2)c1cc(C2CCCN(C(=O)CCCc3ccccc3)C2)on1 (stereo unspecified)	i	17%	?	?
CCSc1ccccc1C(=O)N1CCN(c2nc3ccccc3s2)CC1	i	.	18µM*	i
O=c1cc(-c2ccccc2)[nH]c2cc(Cl)ccc12	i	-2%	-20%	i
CCn1c(SCC(=O)N/N=C/c2c[nH]c3ccccc23)nnc1-c1ccc(C)cc1	i	-8%	1%	i
COc1ccc(C2=CC(=O)C[C@H](c3ccc(F)cc3)C2)cc1OC	i	0%	22µM*	i
C=CCNc1nc(N)c([N+](=O)[O-])c(Nc2ccccc2OC)n1	i	6%	16µM*	i
COc1ccc(NC(=S)NNC(=O)C2CC2c2ccc(C)cc2)cc1 (stereo unspecified)	i	4%	?	.
Cc1ccc(-c2ccc(CN3C(C)C(=O)N(Cc4cn(Cc5ccco5)nn4)CCS3(=O)=O)cc2)c(C)c1 (stereo unspecified)	i	?	35µM*	?
CCOc1ccc(N2C(=O)CC(N(C)Cc3ccccc3)C2=O)cc1 (stereo unspecified)	i	7%	18µM*	i
COc1cc(C)c(S(=O)(=O)NCc2ccc3c(c2)OCO3)cc1C	i	?	16µM*	i
COc1ccccc1OCC(=O)Sc1ccc(C)cc1	i	25%	?	i
COc1cccc(Oc2cc(Cl)nc(N)n2)c1	i	-3%	21%	i
COc1cc(NC(=O)CN2CCCN(S(=O)(=O)c3ccc(F)cc3)CC2)cc(OC)c1	i	.	15%	i
COC(=O)NC(=S)Nc1ccc(Oc2ccc(Cl)cc2)c(Cl)c1	i	-10%	-9%	i
CCOc1ccc(-c2noc(CCC(=O)O)n2)cc1	i	0%	32µM*	i
CCCCCCCCN1C(=O)[C@@H](CC(=O)N2CCN(C(=O)C3CC3)CC2)C[C@@]2(C(=O)OC)C1=C[C@H](C(C)C)O[C@@H]2C1CC1	.	.	.	28µM*
c1coc(CN=C2NC(=NCc3ccco3)c3ccccc32)c1	i	0%	-6%	i
COc1cccc(NC(=O)c2cccc(C(=O)Nc3cccc(OC)c3)n2)c1	i	7%	12%	.
Cc1ccc2c(c1)c1c3n2CCN(C(=O)C2CC2)C3CCC1 (stereo unspecified)	i	2%	28µM*	i
Cn1c(/C=C/c2ccc(Br)cc2)c([N+](=O)[O-])c(=O)n(C)c1=O	i	0%	20µM*	i
Clc1ccccc1-c1nn2c(-c3ccncc3)nnc2s1	i	-14%	16%	i
Cn1c(OCC2CCCO2)nc2cc(-c3ccccc3)sc2c1=O (stereo unspecified)	i	11%	35µM*	i
SMILES	Abeta rescue	aSyn yeast inh	TDP43 rescue	FUS yeast rescue
COc1ccc2[nH]c3c(=O)n(CCCCC(=O)N4CCCC4)c(=S)[nH]c3c2c1	i	0%	-13%	40µM*
CCN(C(=O)c1ccc2c(c1)N(Cc1cccc(Cl)c1)C(=O)c1ccccc1S2=O)c1ccccc1 (stereo unspecified)	i	.	-19%	32µM*
COc1ccc(-c2ccc(C(=O)Nc3ccc(OC)nc3)c3occc23)c(C)c1	i	-19%	35µM*	?
Cc1noc(C)c1C(c1ccccc1)c1ccccc1	i	-5%	-3%	i
Cc1ccc(-c2cc(C(=O)N/N=C/c3cccnc3)c3ccccc3n2)cc1C	i	-11%	22µM*	?
COc1ccc(/C=C/C(=O)Nc2nc(C)c(C(=O)N(C)C)s2)cc1OC	i	-2%	-1%	i
CN(C)S(=O)(=O)c1ccc(N2CCCC2)c(C(=O)N2CCN(S(=O)(=O)c3ccc(F)c(F)c3)CC2)c1	i	1%	16%	28µM*
NC(=S)Nc1ccc2c(c1)OCO2	i	1%	5%	i
CNc1ncnc2c1cnn2-c1ccc(C)c(C)c1	i	.	11µM*	i
Cc1ccc(S(=O)(=O)N2CCC(C)CC2)c([N+](=O)[O-])c1	i	14%	18µM*	i
O=C(COc1c(Br)cc(Br)c2cccnc12)N1CCCCC1	i	7%	15%	i
CN1C(=S)N(c2cccnc2)C(=O)/C1=C\c1ccc(N(C)C)cc1	i	-11%	-10%[9.22 µM]	?
O=C(Cn1nnc(-c2ccccc2)n1)OCc1csc(-c2ccccc2)n1	i	1%	10%	i
C=CCn1c(N2CCCC2)nc2c1c(=O)[nH]c(=O)n2C	i	3%	-5%	i
CCN(CC)S(=O)(=O)c1ccc(Cl)c(NC(=O)COC(=O)C2CCCCC2)c1	11µM*	16%	13%	i
N/C(=N\OC(=O)Cc1ccc(-c2ccccc2)cc1)c1ccccn1	i	-1%	13µM*	i
CCN(CC)C(=O)[C@H]1CC(CC(=O)NCC23CC4CC(CC(C4)C2)C3)C(=O)N2CCc3c([nH]c4ccccc34)[C@]12C (stereo partly specified)	i	?	28µM*	i
O=C(c1ccc(S(=O)(=O)Nc2ccccc2F)cc1)N1CCN(c2ccccc2O)CC1	i	9%	-16%	i
O=C(CNc1cccc([N+](=O)[O-])c1)N/N=C/c1ccc([N+](=O)[O-])o1	i	4%	3%	i
Cc1c(CCNC(=O)Cc2ccc(F)cc2)sc2nc(-c3ccc(F)cc3)nn12	i	.	?	i
CCCCOc1ccc(-c2nnn(C(C)(C)C(=O)OC)n2)cc1	i	-6%	?	i
O=C1C(=Cc2cccc(Cl)c2)CCc2ccccc21	i	-22%	20µM*	i
CCc1nc(SCC(=O)c2ccc3c(c2)OCCO3)c2ccccc2n1	i	0%	18µM*	i
CC(=O)C1=C(C)NC(SCC(=O)c2cc(Cl)ccc2Cl)=C(C#N)C1c1ccco1 (stereo unspecified)	i	-8%	-29%	25µM*
COc1cc(C#Cc2c(-c3cncn3C)n(C)c3ccc(-c4cnc(OC)nc4)cc23)cc(OC)c1	i	14%	11µM*	i
SMILES	Abeta rescue	aSyn yeast inh	TDP43 rescue	FUS yeast rescue
COc1cc(NC(=O)c2c(Cl)cnn2C)c(OC)cc1Cl	i	-2%	7%	i
COCCn1c(C)cc(C(=O)CSc2nnc(-c3cccnc3)n2-c2ccccc2F)c1C	i	.	11%	20µM*
COc1ccccc1NC(=O)COC(=O)c1c(C)nn(-c2ccccc2)c1C	i	-2%	18µM*	i
O=C(Cn1cc2c(n1)CCCCC2)NC1CCN(Cc2ccccc2)CC1	i	2%	0%	i
Cc1ccc(Cl)cc1C1=CC(=O)C[C@H](c2ccc(F)cc2)C1	i	3%	?	i
Clc1cccc(CNc2ccn3nc(-c4ccccc4)cc3n2)c1	?	?	13µM*	i
COc1ccccc1C(=O)NCCCNc1ccc([N+](=O)[O-])cc1	i	0%	12%	i
O=C(Nc1ccccc1F)C1CCCN(S(=O)(=O)c2ccc(-n3cnnn3)cc2)C1 (stereo unspecified)	i	-1%	-5%	i

Compound activity (PubChem)
